Bioassay records as filed in PubChem.
HTT aggregate – qHTS Multiplex Assay to Identify Dual Action Probes in a Cell Model of Huntington: Aggregate Formation (GFP). PC12 HttQ103-GFP aggregates, Acumen cytometry, 40 h. Potency, µM (doses to about 46.1 µM), for inactives: at the top dose activity change, negative = inhibition, hits mostly inhibitors. 1.1% of 220,000 active. AID 1688, 2009; active = well fitted curve in the direction sought with a large enough effect; inconclusive = small, poorly fitted or top-dose-only effect, or another doubt; inactive = no such curve, though single readings can be large; an effect the other way counts as inactive or inconclusive; note: potency is the fitted concentration of half-maximal effect; % is set by controls: 0 for no effect and ±100 for the full control effect; nearly all actives have a fitted effect of over 60% in size
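Compounds (qHTS titration) were added to PC12 cells expressing an ecdysone-driven HTT exon 1 Q103–GFP fusion after induction with 100 nM tebufenozide. Aggregate formation was measured as GFP objects in cell lysates.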
HTT cytoprotect – qHTS Multiplex Assay to Identify Dual Action Probes in a Cell Model of Huntington: Cytoprotection (ATP) | AID 1471, 2008 | PC12 HTT-Q103 induced, cytoprotection, ATP luminescence, 40 h | 0.14% of 230,000 active | Potency, µM (doses to about 56.4 µM), without a hit: cytoprotection (ATP increase), actives largely listed as activators; active = well fitted curve in the direction sought with a large enough effect; inconclusive = small, poorly fitted or top-dose-only effect, or another doubt; inactive = no such curve, though single readings can be large; an effect the other way counts as inactive or inconclusive; note: potency is the fitted concentration of half-maximal effect; % of control where 0% means no effect; nearly all actives have a fitted effect of over 45% in size
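Compounds were screened for protection of PC12 cells against cell death after tebufenozide induction (100 nM final) of mutant Huntingtin exon 1 (Q103) fused to GFP.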
ALDH1A1 inh – qHTS Assay for Inhibitors of Aldehyde Dehydrogenase 1 (ALDH1A1); Aldehyde dehydrogenase 1A1 (Homo sapiens), P00352; Purified ALDH1A1, NADH fluorescence, propionaldehyde substrate; Potency, µM (series often up to 75.3 µM), without a hit: at the highest dose activity, negative = inhibition, actives largely listed as inhibitors; 7.3% of 220,000 active;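 note: potency is the fitted concentration of half-maximal effect; plate controls were no enzyme wells and a reference inhibitor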
RGS12 GoLoco inh – qHTS Assay for Inhibitors of RGS12 GoLoco Motif Activity (Red Fluorophore); Guanine nucleotide-binding protein G(i) subunit alpha-1 (Homo sapiens), P63096; 0.44% of 230,000 active; Potency, µM (top dose mostly 61.6 µM), for inactives: at the top dose activity, negative = inhibition, most hits filed as inhibitors; Gai1:RGS12 GoLoco peptide FP, rhodamine, 10 min; active = well fitted inhibition curve with a large enough effect, not every such curve was filed as active; inactive = no such curve, though single readings can be large or run the other way; note: potency is the fitted concentration of half-maximal effect; % is set by controls: 0 for no effect and ±100 for the full control effect; nearly all actives have a fitted effect of over 30% in size
Target sequence (P63096 whole entry, looked up): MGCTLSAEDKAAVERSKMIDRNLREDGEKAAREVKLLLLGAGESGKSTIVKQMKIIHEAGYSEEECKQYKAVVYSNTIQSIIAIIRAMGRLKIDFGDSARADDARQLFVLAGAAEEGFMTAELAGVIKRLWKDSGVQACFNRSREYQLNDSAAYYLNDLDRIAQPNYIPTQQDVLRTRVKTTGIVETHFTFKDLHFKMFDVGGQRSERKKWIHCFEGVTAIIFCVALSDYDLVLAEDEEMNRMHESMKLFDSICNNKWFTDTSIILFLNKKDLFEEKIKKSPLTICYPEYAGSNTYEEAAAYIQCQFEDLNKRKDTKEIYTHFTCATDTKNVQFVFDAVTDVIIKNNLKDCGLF
HPGD block – qHTS Assay for Inhibitors of HPGD (15-Hydroxyprostaglandin Dehydrogenase); purified HPGD, NADH fluorescence kinetic, PGE2 substrate; Potency, µM, for the others: at the top dose activity change, negative = inhibition, usual class: inhibitors; 4.3% of 150,000 active; note: potency is the fitted concentration of half-maximal effect; % is set by controls: 0 for no effect and ±100 for the full control effect
Target sequence (P15428 whole entry, looked up): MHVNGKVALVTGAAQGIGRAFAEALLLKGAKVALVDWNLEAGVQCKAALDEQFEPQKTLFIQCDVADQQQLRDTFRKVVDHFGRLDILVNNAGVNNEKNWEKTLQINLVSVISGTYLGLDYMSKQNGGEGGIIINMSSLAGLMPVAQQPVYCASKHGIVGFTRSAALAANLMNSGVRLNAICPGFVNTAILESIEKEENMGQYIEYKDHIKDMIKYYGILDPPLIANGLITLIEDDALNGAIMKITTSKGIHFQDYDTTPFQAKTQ
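20 nM HPGD preincubated 15 min at room temperature with compound in 50 mM Tris-HCl pH 8, 0.01% Tween 20. Started with 1 mM NAD+ and 30 uM prostaglandin E2; NADH fluorescence (360/450 nm) read 5 times over 30-s intervals, last minus first.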
PNC assembly inh – High Content Assay for Compounds that inhibit the Assembly of the Perinucleolar Compartment. PC3M PTB-GFP, PNC prevalence imaging, 16 h; hits give low values. activity change (PNC), negative = inhibition, % at 10 µM. 3.1% of 140,000 active. AID 2417, 2010;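 active = readout at or below -70, meaning at least 70% loss of cells showing the perinucleolar compartment, a nuclear body marking cancer cells; inconclusive = readout between -30 and a set limit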;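 note: plate controls were DMSO wells for no effect and camptothecin positive control wells for full effect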
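Read-out is percentage of cells bearing a perinucleolar compartment, from automated 20x imaging of fixed, Hoechst-stained PC3M PTB-GFP cells. Cells were seeded 4 h, then exposed 16 h to compound (23 nl of library stock) in duplicate plates.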
An asterisk follows results filed as active; ? = inconclusive; . = not tested or not shown; [ ] = remark or other dose. Most compounds without a hit are left out; they make up all but 11% or so of the library. Unless noted, calls come from the whole dose curve; as a rule, active = well fitted inhibition curve with a large enough effect (not every such curve was filed as active); inconclusive = small, poorly fitted or top-dose-only effect, or another doubt; inactive = no such curve, though single readings can be large or run the other way.

SMILES	HTT aggregate	HTT cytoprotect	ALDH1A1 inh	RGS12 GoLoco inh	HPGD block	PNC assembly inh
c1ccc(CCNc2c3c(nc4ncnn24)CCC3)cc1	-14.8%	-37.0%	3.55µM*	8.3%	17.8µM*	14.2
C=CCOC(=O)C1=C[C@@H](c2ccc(Br)cc2)C[C@@H](OCc2ccc(CO)cc2)O1	2.1%[9.22 µM]	16.1%[10 µM]	17.8µM*	2.4%	.	.
COC(=O)[C@@]1(Cc2ccc(F)cc2)[C@H]2c3cc(C(=O)N4CCCC4)n(CCc4c[nH]c5cc(F)ccc45)c3C[C@H]2CN1C(=O)c1ccccc1	.	11.9%	-15.1%	11.5%	-15.3%	.
COc1ccc(C(=S)Nc2ccc(C)cc2)cc1	12.2%	-38.9%	?	-14.1%	22.4µM*	128.3
CCC(=O)NC(=S)NNC(=O)c1ccccc1[N+](=O)[O-]	-24.6%	-17.9%	10µM*	-15.9%	.	.
COc1ccc(S(=O)(=O)N2CCC(C(=O)N3CCCCCC3)CC2)cc1	2.5%	4.8%	?	-0.4%	15.8µM*	12.4
COc1cc(CN2CCN(Cc3ccc([N+](=O)[O-])cc3)CC2)c([N+](=O)[O-])cc1OC	?	24.1%[10 µM]	35.5µM*	-8.8%	.	.
CN(C)S(=O)(=O)c1cccc(NC(=O)COC(=O)/C=C/c2ccco2)c1	-4.3%	10.6%[10 µM]	-7.3%	2.2%	-15.5%	27.4
O=C1C=CC(=O)c2c(O)c(Cl)c(Cl)c(O)c21	.	.	1.26µM*	0.355µM*	?	.
O=C(CN(c1ccccc1)S(=O)(=O)c1ccccc1)N1CCN(Cc2ccc3c(c2)OCO3)CC1	-7.7%	3.9%	-2.7%	0.9%	-1.9%	-87.8*
Cc1sc2ncnc(SCc3ccc(C(=O)O)cc3)c2c1C	6.6%	-43.5%	39.8µM*	5.6%	.	.
COC(=O)C1=C(C)NC(=S)NC1c1ccc(-c2cccc(Cl)c2)o1 (stereo not given)	-8.5%	.	2µM*	19.2%	-27.7%	-7.6
Cn1c(-c2ccc(-c3ccccc3)cc2)c[nH]c1=S	-1.2%	-14.7%	2.1%	.	.	16.4
CC[n+]1cc(-c2ccccc2)nc(N2CCOCC2)n1	-22.2%	-11.3%[0.074 µM]	?	7.08µM*	-11.3%	19.1
COC(=O)CNC(=O)C1(CC(C)C)C=CCN1C(C)=O (stereo not given)	.	-6.5%	7.4%	-2.4%	-3.2%	.
CC(C(=O)OCC(=O)Nc1cccc(S(=O)(=O)N2CCOCC2)c1)N1C(=O)c2ccccc2C1=O (stereo not given)	-5.2%	13.6%	25.1µM*	11.4%	.	.
O=C(O)c1ccccc1NCn1c(=S)sc2ccccc21	.	2.1%[10 µM]	?	-2.6%[14.2 µM]	?	.
Cc1cccc(N2C(=O)CC(N3CCC(c4nc5ccccc5[nH]4)CC3)C2=O)c1 (stereo not given)	-4.7%	-2.2%	?	6.9%	-11.3%	41.8
O=C(/C=C/NNC(=O)c1ccc(Br)cc1)c1ccccc1	0.9%[9.22 µM]	-6.5%	10µM*	2.9%	-19.8%	-3.7
CCCC(Oc1ccc(Br)cc1)c1nc2c3cc(OC)c(OC)cc3nc(=S)n2[nH]1 (stereo not given)	?	?	5.2%	3.8%	.	.
CN(C)c1ccc(CNC(=O)[C@@]2(C)C=C[C@@H](Cc3ccccc3)N2C)cc1	.	-6.4%	20µM*	3.4%	-14.8%	.
CCOc1ccc(CCNC(=O)CSc2nn(-c3ccc(C)c(Cl)c3)c(=S)s2)cc1OCC	15.3%	6.7%[10 µM]	28.2µM*	78.0%	-24.5%	?
O=S(=O)(c1ccccc1)N1CCN(C(=S)NCc2ccccc2)CC1	0.4%	5.0%[10 µM]	?	1.0%	.	.
CO/N=C(\C(=O)N[C@@H]1C(=O)N2C(C(=O)[O-])=C(C[n+]3cccc4c3CCC4)CS[C@H]12)c1csc(N)n1	13.7%	24.0%	.	.	.	.
O=S(=O)(c1ccccc1)c1nc(-c2ccccc2)oc1N1CCOCC1	4.4%[9.22 µM]	-12.4%[10 µM]	3.55µM*	2.3%	.	.
SMILES	HTT aggregate	HTT cytoprotect	ALDH1A1 inh	RGS12 GoLoco inh	HPGD block	PNC assembly inh
CC(C)(C)NC(=S)NNC(=O)c1ccc2ncccc2c1	7.8%	-10.6%[10 µM]	?	8.4%	.	.
Cc1nc2ncnn2c(C)c1Cc1cccc(C(F)(F)F)c1	3.0%	16.7%[10 µM]	5.6%	-0.4%	.	.
CCc1nnc(NC(=O)c2ccncc2)s1	-9.3%	-15.9%	7.2%	-3.4%	-20.8%	?
CN(Cc1ccccc1)C(=O)c1nc2ccccn2c1CNCCOc1cccnc1	-3.0%[9.22 µM]	-4.5%[10 µM]	25.1µM*	24.7%	.	.
Cc1sc(NC(=O)c2ccccc2F)c(CN2CCCCC2)c1C	?	.	3.3%	16.9%	-17.3%	?
CNC(=O)c1[nH]cnc1C(=O)Nc1ccc(Cl)cc1	0.6%[9.22 µM]	12.0%[10 µM]	3.2%	7.3%	.	.
CC(=O)N(C)C1=C(N2CCOCC2)C(=O)c2ccccc2C1=O	25.1µM*	-122.4%	?	-2.7%	-6.7%	?
O=C1CC(N2CCC(c3nc4ccccc4o3)CC2)C(=O)N1c1ccc(Cl)cc1 (stereo not given)	.	-0.8%[0.074 µM]	.	.	.	.
Cc1nc(NC(=O)c2ccccc2)sc1-c1csc(Nc2ccc(Cl)cc2)n1	0.9%	-48.4%	?	17.1%	-22.7%	?
CCOC(=O)c1c(N)sc2c1CCC(CC)C2 (stereo not given)	-7.8%	-3.6%	?	8.5%	?	35.6
COc1ccc(NC(=S)c2ccncc2)cc1	-17.4%	18.2%[10 µM]	-0.8%	1.1%	-4.8%	-21.7
Cn1cnnc1SCc1ccc(C(=O)N=Nc2c(O)n(C)c3ccccc23)cc1	29.8%	2.5%[10 µM]	2.1%	15.5%	-10.5%	-21.0
CCc1ccc(C(=O)CSC2=C(C#N)C(c3ccco3)C(C(C)=O)=C(C)N2)cc1 (stereo not given)	5.7%	-23.3%	?	23.5%	?	33.7
CN1CCN(c2nc(-c3ccccc3)ncc2S(=O)(=O)c2ccccc2)CC1	-0.8%[9.22 µM]	-8.0%	14.1µM*	1.7%	.	.
COc1ccccc1C(=O)Oc1ccc2c(c1)O/C(=C\c1ccncc1)C2=O	-6.1%	-5.9%[1.9 µM]	?	7.5%	-27.3%	24.4
O=C1C2C3CCC(C3)C2C(=O)N1Cc1ccco1 (stereo not given)	-0.6%	8.6%[0.074 µM]	11.9µM*	9.1%	-1.3%	27.6
CCn1c(SCC(=O)Nc2ccc(C(C)=O)cc2)nc2nc3c(cc2c1=O)COC(C)(C)C3	-12.6%[9.22 µM]	-11.3%[10 µM]	.	-7.6%	.	.
COc1cccc(/C=C(/C#N)c2ccc(F)cc2)c1OCc1cccc(C(=O)O)c1	8.5%	-4.8%[10 µM]	12.6µM*	17.3%	?	-7.2
CC(=O)N/N=C(\C)CC(=O)Nc1cccc2c1CCCC2	4.2%[9.22 µM]	?	-2.2%	14.2%	.	.
NCCCC[C@H](N)c1nnc([C@H](CCC(=O)O)NC(=O)C2CCNCC2)o1	-9.2%[9.22 µM]	23.9%[10 µM]	1.7%	-1.4%	.	.
COc1ccc(Cl)cc1NC(=O)CN1CCCC1	-7.2%	0.1%	10µM*	7.1%	.	.
COC(=O)NC(c1cccc(C)c1)[C@@]1(C(=O)OC)CCCC1=O (stereo not given in full)	.	-3.7%[10 µM]	12.3%[13.5 µM]	.	.	.
O=c1[nH]ncc(N/N=C\c2cccs2)c1Cl	?	21.5%[10 µM]	-0.1%	8.2%	.	.
